Measurements taken from the supplement of paper PMC10849652.
Of roughly 7,900 targets only a part is listed; those with a hit were picked by preference. About 0.6% of all pairs of compound and target were hits.

Experiments:
Assay in all cases: log2 fold change, soluble protein after heating vs DMSO (PISA); higher = thermal stabilisation; K562 cells, 10 uM, 30 min; active = over 0.2 and 3.5 SD of the protein, either way, in both replicates (recomputed)
[1] = compound: C1=CC=C(C=C1)[C@H](COC2=CC3=C(C=C2)NC(=O)N3)NC(=O)C4=CC=CN(C4=O)CC5=CC(=C(C=C5)F)F
Summary of the method: (§1)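 K562 cells at 2×10^6 cells/mL were exposed to 10 μM compound for 30 min, then aliquots were heated for 3 min across 48°C-58°C, pooled, and extracted in PBS containing 0.5% NP-40 at 4°C. The supernatant after 21,000xg for 90 min was taken as soluble protein and measured by TMTpro 16plex LC-MS/MS with channel sums equalised. Thermal stability is reported relative to control samples, with values from duplicates. Fold changes are given on a log2 scale.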

[2] = compound: CC1=C(SC2=C1C(=N[C@H](C3=NN=C(N32)C)CC(=O)N)C4=CC=C(C=C4)Cl)C
Summary of the method: as §1

[3] = compound: CC1=C2C(=CC=C1)N=C(N(C2=O)C3=CC=CC=C3C)CN4C=NC5=C(N=CN=C54)N
Summary of the method: as §1

[4] = compound: Cc1sc2c(c1C)C(c1ccc(Cl)cc1)=N[C@@H](CC(=O)OC(C)(C)C)c1nnc(C)n1-2
Summary of the method: as §1

[5] = compound: c1ccc([C@@H]2C[C@H]2NC2CCNCC2)cc1
Summary of the method: as §1

Measured: log2 fold change

PAK1 isoform 2 (UniProt Q13153)
Sequence of UniProt Q13153 (Q13153 whole entry, looked up): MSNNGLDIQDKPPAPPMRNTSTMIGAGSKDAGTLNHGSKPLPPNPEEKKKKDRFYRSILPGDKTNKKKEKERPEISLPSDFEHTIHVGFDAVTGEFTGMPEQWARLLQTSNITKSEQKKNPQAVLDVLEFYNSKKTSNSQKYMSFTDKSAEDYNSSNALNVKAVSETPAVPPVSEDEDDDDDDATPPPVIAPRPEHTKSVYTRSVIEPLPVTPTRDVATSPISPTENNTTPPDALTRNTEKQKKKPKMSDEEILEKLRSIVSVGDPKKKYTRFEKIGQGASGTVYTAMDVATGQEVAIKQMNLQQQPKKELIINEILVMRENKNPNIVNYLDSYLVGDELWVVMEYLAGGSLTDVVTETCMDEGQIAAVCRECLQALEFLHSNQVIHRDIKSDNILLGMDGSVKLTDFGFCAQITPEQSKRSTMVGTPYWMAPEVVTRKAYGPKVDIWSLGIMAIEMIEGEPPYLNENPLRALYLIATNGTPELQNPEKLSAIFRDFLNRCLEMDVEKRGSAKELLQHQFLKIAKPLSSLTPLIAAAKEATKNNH
inactive: [1] -0.152 | [2] 0.097 | [3] -0.113 | [4] -0.02 | [5] -0.092

NSMCE2 (UniProt Q96MF7)
Sequence of UniProt Q96MF7 (Q96MF7 whole entry, looked up): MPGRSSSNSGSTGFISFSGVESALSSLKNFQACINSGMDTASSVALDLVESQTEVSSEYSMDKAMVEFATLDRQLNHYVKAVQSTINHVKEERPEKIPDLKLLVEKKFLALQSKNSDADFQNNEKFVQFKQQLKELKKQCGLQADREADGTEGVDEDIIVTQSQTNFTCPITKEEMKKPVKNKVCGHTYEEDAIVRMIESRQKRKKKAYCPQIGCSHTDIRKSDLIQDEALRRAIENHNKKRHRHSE
inactive: [1] 0.074 | [2] 0.031 | [3] 0.075 | [4] 0.004 | [5] -0.017

MRPS25 (UniProt P82663)
inactive: [1] -0.002 | [2] -0.05 | [3] -0.067 | [4] 0.059 | [5] 0.014

MRFAP1 (UniProt Q9Y605)
Sequence of UniProt Q9Y605 (Q9Y605 whole entry, looked up): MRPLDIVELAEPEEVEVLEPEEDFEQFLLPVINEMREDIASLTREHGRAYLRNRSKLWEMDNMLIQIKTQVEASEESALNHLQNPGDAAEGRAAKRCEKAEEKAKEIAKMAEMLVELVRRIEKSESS
inactive: [1] 0.009 | [2] 0.109 | [3] -0.043 | [4] 0.031 | [5] -0.017

NAT14 (UniProt Q8WUY8)
Sequence of UniProt Q8WUY8 (Q8WUY8 whole entry, looked up): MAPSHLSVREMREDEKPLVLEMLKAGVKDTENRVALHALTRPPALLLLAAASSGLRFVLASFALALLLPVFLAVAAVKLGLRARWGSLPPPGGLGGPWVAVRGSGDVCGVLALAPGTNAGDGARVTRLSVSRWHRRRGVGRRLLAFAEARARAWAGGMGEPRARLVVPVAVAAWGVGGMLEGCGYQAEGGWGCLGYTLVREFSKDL
inactive: [1] -0.059 | [2] 0.055 | [3] -0.087 | [4] 0.043 | [5] -0.047

NAP1L1 (UniProt P55209)
Sequence of UniProt P55209 (P55209 whole entry, looked up): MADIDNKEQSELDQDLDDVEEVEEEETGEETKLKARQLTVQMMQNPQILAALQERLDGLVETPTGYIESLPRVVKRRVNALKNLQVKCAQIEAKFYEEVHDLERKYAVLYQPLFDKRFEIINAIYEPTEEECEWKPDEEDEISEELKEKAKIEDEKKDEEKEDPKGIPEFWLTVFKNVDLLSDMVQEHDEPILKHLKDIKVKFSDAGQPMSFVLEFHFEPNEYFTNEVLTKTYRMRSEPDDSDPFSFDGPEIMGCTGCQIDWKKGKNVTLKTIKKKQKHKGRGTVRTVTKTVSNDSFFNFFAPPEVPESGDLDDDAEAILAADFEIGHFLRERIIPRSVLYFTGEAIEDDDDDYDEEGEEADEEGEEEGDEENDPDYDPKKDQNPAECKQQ
inactive: [1] -0.072 | [2] 0.003 | [3] 0.17 | [4] 0.013 | [5] 0.009

NEDD4L (UniProt Q96PU5)
Sequence of UniProt Q96PU5 (Q96PU5 whole entry, looked up): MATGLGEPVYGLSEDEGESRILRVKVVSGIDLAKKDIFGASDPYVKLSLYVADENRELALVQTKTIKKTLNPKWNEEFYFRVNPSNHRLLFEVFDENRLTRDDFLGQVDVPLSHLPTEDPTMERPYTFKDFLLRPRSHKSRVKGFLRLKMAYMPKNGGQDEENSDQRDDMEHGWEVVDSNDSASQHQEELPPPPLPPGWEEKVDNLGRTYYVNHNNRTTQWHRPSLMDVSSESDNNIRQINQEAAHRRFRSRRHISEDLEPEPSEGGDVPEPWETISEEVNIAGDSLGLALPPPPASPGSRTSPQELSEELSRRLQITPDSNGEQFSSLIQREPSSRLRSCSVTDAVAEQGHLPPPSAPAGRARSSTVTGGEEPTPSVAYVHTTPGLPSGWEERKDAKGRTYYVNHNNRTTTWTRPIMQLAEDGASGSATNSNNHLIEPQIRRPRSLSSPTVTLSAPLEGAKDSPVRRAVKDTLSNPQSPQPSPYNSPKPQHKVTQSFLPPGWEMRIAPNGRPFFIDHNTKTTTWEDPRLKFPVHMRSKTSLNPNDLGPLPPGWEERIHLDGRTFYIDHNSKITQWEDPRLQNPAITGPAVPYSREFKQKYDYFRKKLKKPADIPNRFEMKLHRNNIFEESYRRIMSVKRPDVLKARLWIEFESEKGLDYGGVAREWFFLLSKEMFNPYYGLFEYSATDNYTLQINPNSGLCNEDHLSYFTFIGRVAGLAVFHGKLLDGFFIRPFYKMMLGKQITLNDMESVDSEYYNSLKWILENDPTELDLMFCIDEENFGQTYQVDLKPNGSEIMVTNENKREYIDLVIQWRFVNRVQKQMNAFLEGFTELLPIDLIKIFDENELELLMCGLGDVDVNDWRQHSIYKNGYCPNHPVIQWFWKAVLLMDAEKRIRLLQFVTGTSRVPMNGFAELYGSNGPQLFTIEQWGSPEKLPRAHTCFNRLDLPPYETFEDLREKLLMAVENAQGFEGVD
inactive: [1] 0.014 | [2] 0.038 | [3] 0.039 | [4] 0.054 | [5] 0.027

NHLRC2 (UniProt Q8NBF2)
Sequence of UniProt Q8NBF2 (Q8NBF2 whole entry, looked up): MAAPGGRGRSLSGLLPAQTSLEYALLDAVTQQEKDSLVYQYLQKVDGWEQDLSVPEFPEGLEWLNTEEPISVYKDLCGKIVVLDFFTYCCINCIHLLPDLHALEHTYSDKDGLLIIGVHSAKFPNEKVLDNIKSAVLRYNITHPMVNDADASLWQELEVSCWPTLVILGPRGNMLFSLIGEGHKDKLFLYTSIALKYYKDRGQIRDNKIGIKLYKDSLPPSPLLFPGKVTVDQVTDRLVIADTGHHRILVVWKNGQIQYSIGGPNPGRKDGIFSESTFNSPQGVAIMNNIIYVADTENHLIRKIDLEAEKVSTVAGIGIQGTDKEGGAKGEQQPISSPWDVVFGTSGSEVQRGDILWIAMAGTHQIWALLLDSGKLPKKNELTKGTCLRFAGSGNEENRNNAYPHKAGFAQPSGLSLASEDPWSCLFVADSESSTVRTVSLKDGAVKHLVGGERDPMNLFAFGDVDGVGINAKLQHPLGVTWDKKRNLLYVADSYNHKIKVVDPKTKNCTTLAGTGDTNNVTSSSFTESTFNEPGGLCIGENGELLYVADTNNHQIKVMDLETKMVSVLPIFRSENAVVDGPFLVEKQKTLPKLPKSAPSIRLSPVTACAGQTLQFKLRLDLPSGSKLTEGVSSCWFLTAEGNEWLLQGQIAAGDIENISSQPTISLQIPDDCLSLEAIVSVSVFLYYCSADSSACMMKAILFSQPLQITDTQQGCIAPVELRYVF
inactive: [1] -0.027 | [2] 0.038 | [3] 0.127 | [4] 0.009 | [5] 0.024

MRPS15 (UniProt P82914)
inactive: [1] -0.035 | [2] 0.077 | [3] -0.056 | [4] 0.066 | [5] -0.097
